Source: the supplement of paper PMC8728848
Many of the other results were omitted from the sample, so the strongest signals are more common in it than they were.

Legend:
Assay in all cases: glycan array binding signal (z-score within array); higher = stronger binding
Conditions in all cases: glycan notation: IUPAC condensed, linker removed
Gal(b1-4)Glc = test system: Gal(b1-4)Glc
Method in brief: (§1)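 The binding signal is a Z-score computed within each array. Data were drawn from 3228 arrays in the Consortium for Functional Glycomics database, restricted to those with a known protein sequence. Scores were averaged over arrays of the same protein sequence at different concentrations or buffers, and over linkers, and negative values can be taken as non-binding.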

Gal3S(b1-4)Glc = test system: Gal3S(b1-4)Glc
Method in brief: as §1

Gal3S6S(b1-4)GlcNAc6S = test system: Gal3S6S(b1-4)GlcNAc6S
Method in brief: as §1

[1] = test system: Gal3S(b1-3)[Fuc(a1-4)]GlcNAc
Method in brief: as §1

Gal6S(b1-4)GlcNAc = test system: Gal6S(b1-4)GlcNAc
Method in brief: as §1

Gal3S4S(b1-4)GlcNAc = test system: Gal3S4S(b1-4)GlcNAc
Method in brief: as §1

Gal6P(b1-4)GlcNAc = test system: Gal6P(b1-4)GlcNAc
Method in brief: as §1

Gal6S(b1-3)GlcNAc6S = test system: Gal6S(b1-3)GlcNAc6S
Method in brief: as §1

Gal6S(b1-3)GlcNAc = test system: Gal6S(b1-3)GlcNAc
Method in brief: as §1

Gal6S(b1-4)Glc6S = test system: Gal6S(b1-4)Glc6S
Method in brief: as §1

Gal6S(b1-4)GlcNAc6S = test system: Gal6S(b1-4)GlcNAc6S
Method in brief: as §1

Gal6S(b1-4)Glc = test system: Gal6S(b1-4)Glc
Method in brief: as §1

Gal3S(b1-4)GlcNAc = test system: Gal3S(b1-4)GlcNAc
Method in brief: as §1

[2] = test system: Gal3S(b1-4)[Fuc(a1-3)]GlcNAc
Method in brief: as §1

Gal(b1-6)Gal = test system: Gal(b1-6)Gal
Method in brief: as §1

Gal3S(b1-3)GlcNAc = test system: Gal3S(b1-3)GlcNAc
Method in brief: as §1

Gal(b1-4)GlcNAc = test system: Gal(b1-4)GlcNAc
Method in brief: as §1

Gal3S(b1-3)GalNAc = test system: Gal3S(b1-3)GalNAc
Method in brief: as §1

[3] = test system: Gal3S(b1-4)[Fuc(a1-3)]Glc6S
Method in brief: as §1

Gal4S6S(b1-4)GlcNAc = test system: Gal4S6S(b1-4)GlcNAc
Method in brief: as §1

## LcI (Legionella pneumophila)
Gal(b1-4)Glc
  glycan array binding signal (z-score): 0.081
Gal3S(b1-4)Glc
  glycan array binding signal (z-score): 3.4
Gal3S6S(b1-4)GlcNAc6S
  glycan array binding signal (z-score): -0.439

## BambL (Burhholderia ambifaria), Q0B4G1
[1]
  glycan array binding signal (z-score): 0.713
Gal6S(b1-4)GlcNAc
  glycan array binding signal (z-score): -0.314

## Epa22
Gal3S4S(b1-4)GlcNAc
  glycan array binding signal (z-score): -0.476
Gal6P(b1-4)GlcNAc
  glycan array binding signal (z-score): -0.491
Gal6S(b1-3)GlcNAc6S
  glycan array binding signal (z-score): 2.55
Gal6S(b1-3)GlcNAc
  glycan array binding signal (z-score): 1.89
Gal6S(b1-4)Glc6S
  glycan array binding signal (z-score): 7.08
Gal6S(b1-4)GlcNAc6S
  glycan array binding signal (z-score): 12.6
Gal6S(b1-4)Glc
  glycan array binding signal (z-score): 1.51

## AgI/IIC123-GFP (Streptococcus mutans)
Gal3S(b1-4)GlcNAc
  glycan array binding signal (z-score): -0.345
[2]
  glycan array binding signal (z-score): 0.852
Gal3S4S(b1-4)GlcNAc
  glycan array binding signal (z-score): -0.466

## Wza (Escherichia coli), P0A930
Gal(b1-6)Gal
  glycan array binding signal (z-score): -0.876
Gal3S(b1-3)GlcNAc
  glycan array binding signal (z-score): 0.986
Gal6S(b1-4)GlcNAc6S
  glycan array binding signal (z-score): 0.571

## AgI/II Vhelical-GFP (Streptococcus mutans)
Gal3S6S(b1-4)GlcNAc6S
  glycan array binding signal (z-score): 1.08
Gal6S(b1-4)GlcNAc6S
  glycan array binding signal (z-score): 2.17

## SpGH101 (Streptococcus pneumoniae), Q8DR60
Gal(b1-4)GlcNAc
  glycan array binding signal (z-score): -0.157
Gal3S(b1-3)GalNAc
  glycan array binding signal (z-score): 5.02
[3]
  glycan array binding signal (z-score): 0.164
Gal6S(b1-3)GlcNAc
  glycan array binding signal (z-score): -0.229

## SiiE (Salmonella typhimurium), A0A0H3NVH0
[1]
  glycan array binding signal (z-score): -0.012
Gal4S6S(b1-4)GlcNAc
  glycan array binding signal (z-score): -0.799
